# Test results: PubChem BioAssay (Tox21)
# Results filed as inconclusive are left out. Entries that show only a call come without a potency. Activity calls are given as the source filed them. Calls follow the shape of the full dose curve.
# Assay: cAMP Responsive Elements (CRE) small molecule agonists, cell-based qHTS assay (AID 1963590)
# Settings: CRE-bla HEK293T, beta-lactamase FRET ratio, 3 h; series mostly up to 92.4 µM
# Text: U.S. Tox21 Program National Center for Advancing Translational Sciences [NCATS] Division of Preclinical Innovation [DPI] U.S. Environmental Protection Agency [EPA] National Institutes of Environmental Health Sciences [NIEHS] National Toxicology Program [NTP] U.S. Food and Drug Administration [FDA] Tox21 Assay Overview: CREB (cyclic-AMP Responsive Element Binding Protein) is a cellular transcription factor. It binds to certain DNA sequences called cAMP Responsive Elements (CRE) and regulates the transcription of the genes. […] This cell line can be used to find agonists/antagonists of the cyclic AMP signaling pathway. The activation of the report gene under culture conditions can be detected by fluorescence intensity. This cell line has been used to screen the Tox21 10K compound library to identify agonists that induce oxidative stress.
# Tox21 Assay Protocol Summary: CRE-bla Hek 293T cells were suspended in assay medium (DMEM containing 10% dialyzed FBS, 0.1 mM NEAA, 1 mM sodium pyruvate and 25 mM HEPES) and dispensed at 2,000 cells/5 uL /well into 1536-well black wall/clear bottom plates using a Multidrop Combi (ThermoFisher Scientific, Waltham, MA) dispenser. After the assay plates were incubated at 37 C/5% CO2 for 18 hrs, 23 nL of compounds dissolved in DMSO, positive controls or DMSO only was transferred to the assay plate by a pintool workstation (Kalypsys, San Diego, CA). After the plates were incubated at 37 C/5% CO2 for 3 hrs, 1 uL of LiveBLAzer B/G FRET substrate (Invitrogen, Carlsbad, CA) was added to each well using Bioraptr Flying Reagent Dispenser (FRD, Aurora Discovery, San Diego, CA). The plates were incubated at room temperature for 2 h.
Structure (SMILES),Potency,activation
c1ccc(CCCc2ccncc2)cc1,inactive,
CCCc1ccc(N)cc1,inactive,
CCOc1cc(NC(C)=O)ccc1C(=O)OC,inactive,
OC[C@H]1O[C@H](O[C@H]2O[C@H](CO)[C@@H](O)[C@H](O)[C@H]2O)[C@H](O)[C@@H](O)[C@@H]1O,inactive,
O=C(O)c1ccc([N+](=O)[O-])cc1,inactive,
CC(=O)N[C@H]1[C@H]([C@H](O)[C@H](O)CO)OC(C(=O)O)=C[C@@H]1N=C(N)N,inactive,
CNC(=O)Nc1ccc(Cl)c(Cl)c1,inactive,
C=CC(C)(CCC=C(C)C)OC(=O)CC (stereo not given),inactive,
COc1ccc(OC)c(C(O)CNC(=O)CN)c1 (stereo not given),inactive,
COc1cc(OC)nc(O[C@H](C(=O)O)C(OC)(c2ccccc2)c2ccccc2)n1,inactive,
C=C(C)C(=O)OCCCCCCCC(C)C,inactive,
NC(=O)c1ccc([N+](=O)[O-])cc1Cl,inactive,
C=C(C)C(=O)NCCC[N+](C)(C)C,inactive,
COCCCC/C(=N\OCCN)c1ccc(C(F)(F)F)cc1,inactive,
CC(=O)OC/C=C(\C)CC/C=C(\C)CCC=C(C)C,inactive,
NC(=O)CCCCC(N)=O,inactive,
CCc1ccc(C=O)cc1,inactive,
COC(=O)c1ccc(C(=O)OC)cc1,inactive,
CCC(O)CO (stereo not given),inactive,
CC(=O)O[C@@H]1C[C@@H]2CC[C@@]1(C)C2(C)C,inactive,

Structure (SMILES),Potency,activation
NC1CCCCC1N (stereo not given),inactive,
COc1cc(Cl)ccc1Cl,inactive,
O=S(=O)(O)c1cccc2c(S(=O)(=O)O)cccc12,inactive,
O=S(=O)(O)c1ccccc1O,inactive,
CCCCCCCCC1CCC(=O)O1 (stereo not given),inactive,
CCCC(=O)c1ccccc1,inactive,
O=C(O)CCc1ccccc1,inactive,
CC[C@H](C)[C@@H](C(=O)O)n1sc2ccccc2c1=O,inactive,
CCOC(=O)N1CCC(=C2c3ccc(Cl)cc3CCc3cccnc32)CC1,inactive,
Cc1ccc(-c2ccccc2C#N)cc1,inactive,
CCCOC(C(=O)OC1CCN(C)CC1)(c1ccccc1)c1ccccc1,inactive,
CN(C)CCCNCCCN(C)C,inactive,
CC1OC1C1CCC2(C)OC2C1 (stereo not given),inactive,
CN(C)c1ccc(/C=C/c2ccc([N+](=O)[O-])cc2)cc1,,-3.18% [at 8.39 µM] (inactive)
CCN1CCc2nc(N)oc2CC1,inactive,
CCc1c(C(=O)O)c(=O)cnn1-c1ccc(Cl)cc1,inactive,
O=C1CCCCC1,inactive,
CC(CCC(=O)O)C(=O)O (stereo not given),inactive,
CCCCOCCOCCOCCCC,inactive,
CC(O)CNCC(C)O (stereo not given),inactive,
